# Measurements: PubChem BioAssay AID624330 (Southern Research Specialized Biocontainment Screening …, 2012)
# Values joined by “and” are separate entries in the source; they are usually repeats but may differ in a detail not shown here. Equal values may be shown once. Screen size: about 340,000 compounds; about 2,100 (0.62%) were called active.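 How the source made its calls: active means first-screen hits whose inhibition reached a set limit at any dose in the follow-up dose series; inconclusive means inhibition above the set first-screen limit but never retested; inactive means the rest.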 The list is a sample of the results. Measured potencies and affinities stand elsewhere.
# Target: Rac GTPase-activating protein 1 (Homo sapiens) (UniProt Q9H0H5)
# Sequence (Q9H0H5 whole entry, looked up): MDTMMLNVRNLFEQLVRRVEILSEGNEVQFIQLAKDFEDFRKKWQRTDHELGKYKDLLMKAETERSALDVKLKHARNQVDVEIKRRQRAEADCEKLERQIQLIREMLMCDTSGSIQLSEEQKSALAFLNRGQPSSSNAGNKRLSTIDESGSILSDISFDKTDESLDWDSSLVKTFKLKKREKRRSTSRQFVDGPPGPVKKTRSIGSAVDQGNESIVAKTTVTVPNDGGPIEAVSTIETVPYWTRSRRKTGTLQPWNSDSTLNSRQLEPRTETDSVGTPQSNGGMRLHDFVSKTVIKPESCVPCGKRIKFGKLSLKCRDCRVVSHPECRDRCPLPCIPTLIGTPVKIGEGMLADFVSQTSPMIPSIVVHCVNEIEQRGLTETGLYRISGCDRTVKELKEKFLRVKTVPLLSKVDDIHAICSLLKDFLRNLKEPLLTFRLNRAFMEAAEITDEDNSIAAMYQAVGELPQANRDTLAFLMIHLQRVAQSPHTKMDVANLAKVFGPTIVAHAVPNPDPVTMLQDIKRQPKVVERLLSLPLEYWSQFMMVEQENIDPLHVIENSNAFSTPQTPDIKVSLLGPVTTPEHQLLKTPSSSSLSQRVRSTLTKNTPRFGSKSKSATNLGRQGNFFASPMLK
# Assay: MgcRacGAP GTPase-activating activity inhibitors, confirmation, biochemical, ADP Hunter fluorescence, primary and confirmatory (AID 624330);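 further: fluorescence reports GDP produced by GAP-driven GTP hydrolysis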
# Settings: MgcRacGAP-stimulated Rac1 GTP hydrolysis, at 30 µM, stronger effect = higher value, GST-tagged Rac1 F28L mutant substrate
row,SMILES,inhibition
1,Cc1nc(NCC(c2ccccc2)N(C)C)c2c(C)c(C)sc2n1 (stereo not given),7.93% (inactive)
2,C=CCNC(=O)CN1CCN(Cc2ccc3c(c2)OCO3)CC1,6.33% (inactive)
3,O=C(NNc1ccccc1[N+](=O)[O-])NC1CCCCC1,2.65% (inactive)
4,Cc1ccc(NC(=O)CCn2c(=O)c3cccn3c3ccccc32)cc1C,7.75% (inactive)
5,CN(CC(=O)Nc1ccccc1N1CCCC1)S(=O)(=O)c1ccc(F)cc1,3.64% (inactive)
6,CCOC(=O)NNC(=O)c1[nH]c2ccc(Br)cc2c1-c1ccccc1,9.63% (inactive)
7,O=C(O)c1cccc(Nc2nc(C(F)(F)F)nc3ccccc23)c1,2.84% (inactive)
8,OCCN(CCO)c1cc2c3ccccc3ccc2c2ccccc12,16% (inactive)
9,OCCN(CCO)c1ccc(C(c2ccccc2Cl)c2ccc(N(CCO)CCO)cc2Cl)c(Cl)c1,4.93% (inactive)
10,CC(Oc1cc2oc(=O)c3c(c2cc1Cl)CCCC3)C(=O)NCCN1CCOCC1 (stereo not given),11.2% (inactive)
11,CCC(C)c1ccc(NC(=S)NCCn2cc(Cl)cn2)cc1 (stereo not given),10.6% (inactive)
12,CC(NCc1ccc(S(N)(=O)=O)cc1)C(=O)N1CCc2ccccc21 (stereo not given),16.2% (inactive)
13,CC1Cc2ccccc2N1C(=S)Nc1ccc(S(N)(=O)=O)cc1 (stereo not given),10.7% (inactive)
14,CCOC(=O)N1CCN(c2c(N3CCN(c4ccc(F)cc4)CC3)c(=O)c2=O)CC1,6.14% (inactive)
15,O=C(CCCn1c(=S)[nH]c2cc3c(cc2c1=O)OCO3)NCCc1ccccc1Cl,9.48% (inactive)
16,Cc1ccc(Nc2nc(-c3ccncc3)cs2)cc1,8.27% (inactive)
17,Clc1ccc(Nc2nc(-c3ccncc3)cs2)cc1,9.41% (inactive)
18,Nc1ccc(C(=O)Nc2ccc(Nc3ccncc3)cc2)cc1,5.48% (inactive)
19,Nc1ccc(Nc2ccncc2[N+](=O)[O-])cc1,8.85% (inactive)
20,CSc1cc(/C=N/O)c(SC)s1,3.21% (inactive)

row,SMILES,inhibition
1,CCCn1c2ccccc2c2cnn(CC(=O)N3CCN(C4CCCCC4)CC3)c(=O)c21,10.4% (inactive)
2,O=C(O)c1cc([N+](=O)[O-])cc([N+](=O)[O-])c1N1CCN(c2cccc(C(F)(F)F)c2)CC1,-6.28% (inactive)
3,COc1ccc(N(C(=O)COc2ccc(C)cc2)S(=O)(=O)c2ccc(C)cc2)cc1,3.97% (inactive)
4,COc1ccc(/C=C2\Oc3cc(OCC(N)=O)ccc3C2=O)cc1OC,10.9% (inactive)
5,O=C1/C(=C/c2ccc(Br)cc2)Oc2cc(O)ccc21,7.31% (inactive)
6,CC(C)(C)c1ccc(/C=C2\Oc3cc(O)ccc3C2=O)cc1,5.28% (inactive)
7,O=C1/C(=C/c2cccc(F)c2)Oc2cc(O)ccc21,6.11% (inactive)
8,O=C(COC(=O)CNC(=O)c1ccc(Br)cc1)NCCC1=CCCCC1,11.9% (inactive)
9,Cc1cccc2cc(CN(CC(C)C)S(=O)(=O)c3ccccc3)c(=O)[nH]c12,8.17% (inactive)
10,O=c1c2ccccc2c(C=Nc2ccc(Cl)cn2)c(O)n1-c1cc(Cl)ccc1N1CCOCC1,12.5% (inactive)
11,Brc1cc2[nH]cnc2c2ccccc12,8.14% (inactive)
12,Oc1ccc2c(c1)c1ccccc1c1ncccc21,17.4% (inactive)
13,CCN(CC(=O)Nc1c(F)cccc1F)C(=O)c1cccc(S(=O)(=O)N(C)c2ccccc2)c1,2.67% (inactive)
14,COC(=O)C=CSC(=S)C1CCCC1=N (stereo not given),6.77% (inactive)
15,COc1ccccc1-c1cn(-c2ccccc2)c(=S)[nH]1,10.3% (inactive)
16,N#CCCn1c(SCC(=O)c2c[nH]c3ccccc23)nc2ccccc21,15.1% (inactive)
17,Cc1nn(-c2cc(C(F)(F)F)ccc2Cl)c2nc(C(Cl)(Cl)Cl)[nH]c(=O)c12,9.52% (inactive)
18,COc1ccc(C2C3=C(CC(C)(C)CC3=O)Oc3ncn(Cc4ccccc4)c(=N)c32)cc1 (stereo not given),2.61% (inactive)
19,COC(=O)C(=Cc1ccc(OCc2ccc([N+](=O)[O-])cc2)c(OC)c1)C(=O)OC,13.9% (inactive)
20,COc1cc(/C=C/C(=O)O)ccc1OCc1ccc([N+](=O)[O-])cc1,7.48% (inactive)

row,SMILES,inhibition
1,C/C(N)=C(/C#N)C(=O)CSc1nnc(SCc2ccc(Cl)cc2)s1,2.43% (inactive) and 2.31% (inactive)
2,COc1cc(C(=O)NNC(=O)CNC(=O)C2CCCCC2)ccc1OC(C)C,0.59% (inactive)
3,Cc1ccc(S(=O)(=O)N2[C@@H](c3ccc(F)cc3)C(C(=O)O)=C[C@H]2CC2CCCC2)cc1,11% (inactive)
4,CN1CC(=O)N(CC(=O)Nc2ccc(F)cc2)c2ccccc2C1=O,-12.2% (inactive)
5,CCOc1ccc(NC(=O)CCN2C(=O)c3cccc([N+](=O)[O-])c3C2=O)cc1,3.27% (inactive)
6,Cc1ccc(NC(=O)CN2C(=O)c3ccccc3C2=O)cc1,10.7% (inactive)
7,CN1CC(=O)N(CC(=O)NCc2ccc(F)cc2)c2ccccc2C1=O,1.75% (inactive)
8,COc1ccc(NC(=O)CCN2C(=O)c3cccc([N+](=O)[O-])c3C2=O)cc1,6.66% (inactive)
9,O=C(CN1C(=O)c2ccccc2C1=O)Nc1ccccc1,1.35% (inactive)
10,CN(C)c1ccc(NC(=O)CN2CCc3ccccc3C2)cc1,14.3% (inactive)
11,CN(C)c1ccc(NC(=O)CN2C(=O)CC(c3ccccc3)=Nc3ccccc32)cc1,30.9% (inactive)
12,COC(=O)Nc1nnc(-c2ccc(OC)cc2)s1,16% (inactive)
13,COc1ccc(C(=O)NNC(=O)COc2ccc(Cl)cc2C)cc1S(=O)(=O)N1CCOCC1,6.89% (inactive)
14,O=C(NCCN1CCOCC1)C(Sc1ccccc1)c1ccccc1 (stereo not given),15.2% (inactive)
15,NCCSc1c(-c2ccc(Cl)cc2)[nH]c2ccccc12,8.34% (inactive)
16,O=C(COC(=O)c1c(F)cccc1Cl)NC(=O)Nc1ccc2c(c1)OCCO2,0.21% (inactive)
17,CC(=O)NC12CC3CC(C1)CC(C(=O)N1CCN(S(=O)(=O)c4ccccc4[N+](=O)[O-])CC1)(C3)C2,9.33% (inactive)
18,COCCNC(=O)c1cc(-c2ccccc2)nn1Cc1cc(C)no1,2.94% (inactive)
19,Cc1c(-c2ccccc2)c(=O)oc2cc(O)ccc12,7.91% (inactive)
20,O=c1oc2cc(O)ccc2c2ccccc12,17.2% (inactive)
